The values below come from PubChem BioAssay (NCI).

A short description of experiment [1]: NCI Yeast Anticancer Drug Screen. Data for the rad50 strain (AID 155).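 Further: 0% = growth of vehicle-only cultures of the same strain.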 The settings on record: S. cerevisiae rad50 strain growth inhibition; at 50.0 µM; stronger effect = higher value. A digest of the protocol: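 DNA repair mutant yeast, compound exposure, growth read-out; inhibition is taken relative to vehicle.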
Experiment [2] can be described thus: NCI Yeast Anticancer Drug Screen. Data for the mec2-1 strain (AID 157). The following applies: S. cerevisiae mec2-1 strain, at 50.0 µM, stronger effect = higher value. In a few lines:
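Using mec2-1 yeast: add compound, measure growth, express inhibition versus vehicle-treated cultures.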

Experiment [3] is described as follows: NCI Yeast Anticancer Drug Screen. Data for the sgs1 mgt1 strain (AID 161).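 Further: 0% = growth of cultures given vehicle only.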 The settings on record: S. cerevisiae sgs1 mgt1 strain, at 50.0 µM, stronger effect = higher value. A digest of the protocol: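 This yeast growth screen uses a strain with defined DNA-repair lesions; compound-treated growth is compared with vehicle-treated growth.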
Experiment [4] can be described thus: NCI Yeast Anticancer Drug Screen. Data for the cln2 rad14 strain (AID 165).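 Further: 0% = growth equal to vehicle treated cultures.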 The settings on record: S. cerevisiae cln2 rad14 strain, at 50.0 µM, stronger effect = higher value. In a few lines: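 Yeast strain cln2 rad14, bearing defects in cell cycle control and DNA repair, serves as the test system; values reflect growth inhibition compared with vehicle.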
Experiment [5] can be described thus: NCI Yeast Anticancer Drug Screen. Data for the bub3 strain (AID 167). The following applies: S. cerevisiae bub3 mutant strain, at 50.0 µM, stronger effect = higher value. In a few lines:
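In this screen, a yeast mutant lacking normal mitotic checkpoint function is challenged with compound. Relative growth versus vehicle gives the inhibition value.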

Experiment [6] in a line: NCI Yeast Anticancer Drug Screen. Data for the mlh1 rad18 strain (AID 175). The following applies: S. cerevisiae mlh1 rad18 strain growth inhibition; at 50.0 µM; stronger effect = higher value. A digest of the protocol:
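Steps: expose repair-defective yeast to compound; measure growth; express inhibition against vehicle-treated controls.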

“And” between values parts separate entries of the source, which are not always exact repeats. Equal entries are not always repeated. Compounds without any hit were thinned out: in the full panel of roughly 79,000, 15% have a hit. More than one record can exist for a structure, and the calls need not agree. The source made the active and inactive calls. No stated cut-off is given here; in the data, active means growth inhibition above about 70%; inactive means the rest.

Consider `O=C(O)C1CC[N-]CC1.O=C(O)C1CC[N-]CC1.[Cl][Pt+2][Cl]`, for which the growth inhibition is 14.8% (inactive) and -3.75% (inactive) in experiment [1]; 13.6% (inactive) and -0.6% (inactive) in experiment [2]; 24.4% (inactive) and -1.25% (inactive) in experiment [3]; -5.25% (inactive) and -42.3% (inactive) in experiment [4]; -5.8% (inactive) and -2.85% (inactive) in experiment [5]; 17.5% (inactive) and 5.45% (inactive) in experiment [6].
As for `O=C(OC(=C(c1ccccc1)c1ccccc1)c1ccccc1)c1ccccc1`, the growth inhibition in experiment [1] was 12.8% (inactive) and -6.95% (inactive); in experiment [2], -0.2% (inactive) and -10.2% (inactive); in experiment [3], -4.45% (inactive) and 15.2% (inactive); in experiment [4], -9.6% (inactive) and -22.2% (inactive); in experiment [5] it was -0.05% (inactive) and 5.6% (inactive); in experiment [6], 11.2% (inactive) and 20.4% (inactive).
Regarding `C1=C(c2cccc3ccccc23)CCCC1`, the growth inhibition in experiment [1] is -2.85% (inactive) and 18.2% (inactive); in experiment [2], 7.45% (inactive) and -4.1% (inactive); in experiment [3], -12.4% (inactive) and -5.1% (inactive); in experiment [4] it was -0.1% (inactive) and 8.1% (inactive); in experiment [5] it was 2.65% (inactive) and 11.7% (inactive); in experiment [6] it was 6.9% (inactive) and -9.2% (inactive).
Consider `CC(CCC(=O)O)(c1ccc(O)cc1)c1ccc(O)cc1`, for which the growth inhibition in experiment [1] was 10.4% (inactive) and -8.8% (inactive); in experiment [2], -0.85% (inactive) and -15.6% (inactive); in experiment [3], -12.8% (inactive) and -51.6% (inactive); in experiment [4], -44.4% (inactive) and -33.4% (inactive); in experiment [5], -2.7% (inactive) and -17.2% (inactive); in experiment [6], 22.8% (inactive) and -15.6% (inactive).
`Cc1cc(C(=O)O)c(CN2C(=O)c3ccccc3C2=O)c(=O)n1C`: the growth inhibition in experiment [1] was -11.3% (inactive) and -1.15% (inactive); in experiment [2] it was 20.4% (inactive) and -14.3% (inactive); in experiment [3] it was 2.45% (inactive) and -7.1% (inactive); in experiment [4], -6.3% (inactive) and 6.85% (inactive); in experiment [5], 12.1% (inactive) and -19.1% (inactive); in experiment [6], -18.9% (inactive) and 9.45% (inactive).
With `CC(C)(N)CCC(=O)O`, the growth inhibition in experiment [1] is 10.3% (inactive) and -0.25% (inactive); in experiment [2], 20.9% (inactive) and 3.7% (inactive); in experiment [3], 12.6% (inactive) and -1.85% (inactive); in experiment [4], -3.05% (inactive) and -7.2% (inactive); in experiment [5], -28.7% (inactive) and 11.1% (inactive); in experiment [6], 6.8% (inactive) and -3.15% (inactive).
On to `CC(=O)C1CC(CC(=O)O)C1(C)C` (configuration not stated), for which the growth inhibition is 4.65% (inactive) and 10.1% (inactive) in experiment [1]; -7.25% (inactive) and 9.75% (inactive) in experiment [2]; -4.4% (inactive) and 12.5% (inactive) in experiment [3]; 13.9% (inactive) and 10.6% (inactive) in experiment [4]; -1.6% (inactive) and 4.9% (inactive) in experiment [5]; 3.3% (inactive) and 14.9% (inactive) in experiment [6].
In the case of `CC(=O)Nc1ccccc1Cl`, the growth inhibition in experiment [1] was 31.6% (inactive) and 6% (inactive); in experiment [2], 6.7% (inactive) and -9.05% (inactive); in experiment [3], 14.2% (inactive) and -20.4% (inactive); in experiment [4] it was 24.9% (inactive) and -20.1% (inactive); in experiment [5] it was 20.2% (inactive) and -15.1% (inactive); in experiment [6], -11.4% (inactive) and 21.4% (inactive).
Consider `COC1OC(CO)C(O)C(O)C1N1C(=O)c2ccccc2C1=O` (configuration not stated), for which the growth inhibition was 9.35% (inactive) and -4.5% (inactive) in experiment [1]; -4.15% (inactive) and 8.4% (inactive) in experiment [2]; 22.6% (inactive) and -3.85% (inactive) in experiment [3]; 7.95% (inactive) and -15.8% (inactive) in experiment [4]; 12.2% (inactive) and 4.45% (inactive) in experiment [5]; 19% (inactive) and -3.45% (inactive) in experiment [6].
Regarding `COC(=O)/C=C\C(=O)O`, the growth inhibition in experiment [1] is -4.95% (inactive) and 5.05% (inactive); in experiment [2], -4.85% (inactive) and -16.4% (inactive); in experiment [3], -1.75% (inactive) and -2.6% (inactive); in experiment [4], -15.7% (inactive) and -17.2% (inactive); in experiment [5], 3.35% (inactive) and -23.7% (inactive); in experiment [6], 14.2% (inactive) and 8.65% (inactive).
Consider `Cc1ccc2ccccc2[n+]1C`, for which the growth inhibition in experiment [1] is 31.9% (inactive) and -24.6% (inactive); in experiment [2], -7.45% (inactive) and -34.3% (inactive); in experiment [3] it was -1.25% (inactive) and -16.4% (inactive); in experiment [4] it was -36.9% (inactive) and 1.2% (inactive); in experiment [5] it was -1.5% (inactive) and -26.8% (inactive); in experiment [6], -5.4% (inactive) and -20.4% (inactive).
Take `Cc1cc(C#N)c(=S)n(C2OC(CO)C(O)C(O)C2O)c1C` (configuration not stated): the growth inhibition in experiment [1] is 7.4% (inactive) and 11.9% (inactive); in experiment [2], 9.25% (inactive) and 8.65% (inactive); in experiment [3] it was 14.2% (inactive) and 15.2% (inactive); in experiment [4] it was 7.25% (inactive) and -0.4% (inactive); in experiment [5] it was 7.8% (inactive) and 7.75% (inactive); in experiment [6], 24.6% (inactive) and 22.6% (inactive).
For the compound `COc1ccc2c(c1)-c1nn(CCCN(C)C)c3ccc([N+](=O)[O-])c(c13)N2`, the growth inhibition was 76.2% (active) and 67.2% (inactive) in experiment [1]; 8% (inactive) and 12.3% (inactive) in experiment [2]; 23.9% (inactive) and -28.4% (inactive) in experiment [3]; 10.7% (inactive) and 20.6% (inactive) in experiment [4]; 27.8% (inactive) and -60.1% (inactive) in experiment [5]; 39.7% (inactive) and 28.5% (inactive) in experiment [6].
Turning to `CCCCNC(=S)NCCCC`, the growth inhibition is -6.45% (inactive) and -1.4% (inactive) in experiment [1]; 9.9% (inactive) and 8% (inactive) in experiment [2]; -11% (inactive) and 19.2% (inactive) in experiment [3]; -32% (inactive) and -17.5% (inactive) in experiment [4]; 1.15% (inactive) and -4.35% (inactive) in experiment [5]; -2.4% (inactive) and 17.3% (inactive) in experiment [6].
Consider `CC(C)c1ccc(C(=O)O)cc1`, for which the growth inhibition is 11.3% (inactive) and 24% (inactive) in experiment [1]; -9.2% (inactive) and 12.3% (inactive) in experiment [2]; 9.55% (inactive) and 13.2% (inactive) in experiment [3]; -8.2% (inactive) and 5.9% (inactive) in experiment [4]; -9% (inactive) and 5.1% (inactive) in experiment [5]; 20.1% (inactive) and 22.2% (inactive) in experiment [6].
Turning to `O=CNc1ccc(C(F)(F)F)cc1`, the growth inhibition in experiment [1] is -16.9% (inactive) and 16.4% (inactive); in experiment [2] it was -6.85% (inactive) and -3.6% (inactive); in experiment [3] it was -3.3% (inactive) and 6.35% (inactive); in experiment [4] it was -10.9% (inactive) and 14.7% (inactive); in experiment [5], -8.8% (inactive) and 25.4% (inactive); in experiment [6], 5.3% (inactive) and 10.9% (inactive).
With `Cc1ccc(N(O)C(C)(C)C)cc1`, the growth inhibition in experiment [1] was -16.4% (inactive) and -2.35% (inactive); in experiment [2], -17.9% (inactive) and 7.6% (inactive); in experiment [3], -4.3% (inactive) and 3.05% (inactive); in experiment [4], -3.85% (inactive) and -1.2% (inactive); in experiment [5] it was -23.9% (inactive) and 13.8% (inactive); in experiment [6], 9.15% (inactive) and -11.9% (inactive).
In the case of `CC1(C)Nc2ccccc2C(c2ccccc2)=NC1=O`, the growth inhibition in experiment [1] is -2.7% (inactive) and 4.8% (inactive); in experiment [2] it was -17.1% (inactive) and -15.2% (inactive); in experiment [3] it was -7% (inactive) and 0.85% (inactive); in experiment [4], -5.75% (inactive) and -0.25% (inactive); in experiment [5], -4.7% (inactive) and -4.6% (inactive); in experiment [6], 12.7% (inactive) and 13.3% (inactive).
With `COc1ccc2c(=O)c(C)c(-c3ccccc3)oc2c1CN(C)C`, the growth inhibition is 5.85% (inactive) and -33.4% (inactive) in experiment [1]; -40.1% (inactive) and -38.5% (inactive) in experiment [2]; 10.3% (inactive) and -26.6% (inactive) in experiment [3]; 9.8% (inactive) and -0.05% (inactive) in experiment [4]; -22.6% (inactive) and -24.3% (inactive) in experiment [5]; 2% (inactive) and -28.3% (inactive) in experiment [6].
For the compound `COc1cc([N+](=O)[O-])c(S(=O)(=O)O)cc1N`, the growth inhibition in experiment [1] is -7.95% (inactive) and 30.1% (inactive); in experiment [2], 22.8% (inactive) and 6.65% (inactive); in experiment [3], -11.8% (inactive) and -0.8% (inactive); in experiment [4] it was -23.7% (inactive) and 16.8% (inactive); in experiment [5] it was 7.2% (inactive) and 16.3% (inactive); in experiment [6] it was -0.75% (inactive) and 38.9% (inactive).
For `O=C(Nc1nn[nH]n1)c1nc(-c2ccccc2)cc(=O)[nH]1`, the growth inhibition in experiment [1] was -15.6% (inactive) and -10.2% (inactive); in experiment [2], -3.75% (inactive) and 9.5% (inactive); in experiment [3] it was 7.35% (inactive) and 5.4% (inactive); in experiment [4], -49.8% (inactive) and 1.15% (inactive); in experiment [5], 5.7% (inactive) and -5.95% (inactive); in experiment [6] it was 1.95% (inactive) and -2.25% (inactive).
As to `N#Cc1c(-c2ccccc2)cc(-c2ccccc2)n(C2OC(CO)C(O)C(O)C2O)c1=O` (configuration not stated), the growth inhibition in experiment [1] was -14.6% (inactive) and -8.2% (inactive); in experiment [2] it was -2.85% (inactive) and -9.1% (inactive); in experiment [3] it was 4.85% (inactive) and -5.85% (inactive); in experiment [4] it was 1.2% (inactive) and 12.4% (inactive); in experiment [5], 5.65% (inactive) and 8.3% (inactive); in experiment [6], -7.95% (inactive) and -10.8% (inactive).
